# In PubChem BioAssay (NCATS):
# Several values for one entry are separate records, joined by “and”; a condition that tells them apart may be missing. Equal entries are not always repeated. Results filed as inconclusive are left out. A call without a number means that no potency is given here. Activity calls are given as the source filed them. Calls follow the shape of the dose curve; as a rule, active = well fitted curve in the direction sought with a large enough effect; inconclusive = small, poorly fitted or top-dose-only effect, or another doubt; inactive = no such curve, though single readings can be large; an effect the other way counts as inactive or inconclusive.
# Key:
# [1] = target: Glutathione peroxidase 1 (Homo sapiens) (UniProt P07203); assay: Primary qHTS Assay for Inhibitors of Recombinant Selenoprotein Glutathione Peroxidase 1 (GPX1) (AID 1845191); also: nearly all actives have a fitted effect of over 65% in size
# How it was run: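 GPX1 10 nM, GR 100 nM, GSH 1 mM, NADPH 0.5 mM, CHP 0.5 mM (final). 30-min cpd preincubation, RT. Ex340/Em450 read t=0, t=15 min.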
# [2] = target: Phospholipid hydroperoxide glutathione peroxidase GPX4 (Homo sapiens) (UniProt P36969); assay: Primary qHTS Assay for Inhibitors of Recombinant Selenoprotein Glutathione Peroxidase 4 (GPX4) (AID 1845192); also: nearly all actives have a fitted effect of over 65% in size
# How it was run: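 qHTS, GR-coupled: GPX4 200 nM + cpd 30 min RT → GSH 1 mM, NADPH 0.5 mM, GR 100 nM → CHP 0.5 mM start; fluor 340/450 at t0 and t15 min; no-enzyme wells as control.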
# [3] = Quantitative High-Throughput drug screen in 47 multiple myeloma cell lines against the NCATS MIPE library collection: FR4_PLB cell viability assay (AID 1918924; also: nearly all actives have a fitted effect of over 35% in size)
# How it was run: (§1)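 qHTS of the MIPE 4.0 collection: 500 myeloma cells/well, 48 h drug exposure at 37C in 5% CO2, then CellTiter-Glo for 5 min at room temperature before luminescence reading.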
# [4] = Quantitative High-Throughput drug screen in 47 multiple myeloma cell lines against the NCATS MIPE library collection: EJM_DSMZ cell viability assay (AID 1918926; also: nearly all actives have a fitted effect of over 30% in size)
# How it was run: (§2)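 Primary qHTS used for cherry-picking: cells at 500/well, library compounds for 48 h (37C, 5% CO2), luminescent ATP assay.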
# [5] = Quantitative High-Throughput drug screen in 47 multiple myeloma cell lines against the NCATS MIPE library collection: AMO1_DSMZ cell viability assay (AID 1918927; also: nearly all actives have a fitted effect of over 30% in size)
# How it was run: as §2
# [6] = Quantitative High-Throughput drug screen in 47 multiple myeloma cell lines against the NCATS MIPE library collection: ARP1_JJKsccF8 cell viability assay (AID 1918928; also: nearly all actives have a fitted effect of over 40% in size)
# How it was run: (§3)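 500 cells/well; MIPE 4.0 library pinned in; 48 h, 37 °C, 5% CO2; CellTiter-Glo ATP luminescence. Controls: DMSO = 100% viability, medium only = 0%.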
# [7] = Quantitative High-Throughput drug screen in 47 multiple myeloma cell lines against the NCATS MIPE library collection: ARD_JJKsccE7 cell viability assay (AID 1918929)
# How it was run: as §2
# [8] = Quantitative High-Throughput drug screen in 47 multiple myeloma cell lines against the NCATS MIPE library collection: JJN3_DSMZ cell viability assay (AID 1918966; also: nearly all actives have a fitted effect of over 50% in size)
# How it was run: as §2
# [9] = Quantitative High-Throughput drug screen in 47 multiple myeloma cell lines against the NCATS MIPE library collection: Delta47_JCRB cell viability assay (AID 1918925; also: nearly all actives have a fitted effect of over 45% in size)
# How it was run: as §2
# [10] = Quantitative High-Throughput drug screen in 47 multiple myeloma cell lines against the NCATS MIPE library collection: Karpas620_DSMZ cell viability assay (AID 1918959); also: nearly all actives have a fitted effect of over 30% in size
# How it was run: as §1
# [11] = Quantitative High-Throughput drug screen in 47 multiple myeloma cell lines against the NCATS MIPE library collection: KMM1_JCRB cell viability assay (AID 1918960); also: nearly all actives have a fitted effect of over 30% in size
# How it was run: as §3
# [12] = Quantitative High-Throughput drug screen in 47 multiple myeloma cell lines against the NCATS MIPE library collection: JIM3_ECACC cell viability assay (AID 1918963; also: nearly all actives have a fitted effect of over 35% in size)
# How it was run: as §1
# [13] = Quantitative High-Throughput drug screen in 47 multiple myeloma cell lines against the NCATS MIPE library collection: INA6_PLB cell viability assay (AID 1918965; also: nearly all actives have a fitted effect of over 55% in size)
# How it was run: (§4)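 Luminescent ATP measurement with CellTiter-Glo gives viability, scaled between DMSO-only wells (100%) and media-only wells (0%). Cells, 500 per well, faced library compounds for 48 hours at 37C.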
# [14] = Quantitative High-Throughput drug screen in 47 multiple myeloma cell lines against the NCATS MIPE library collection: H1112_PLB cell viability assay (AID 1918967; also: nearly all actives have a fitted effect of over 30% in size)
# How it was run: as §2
# [15] = Quantitative High-Throughput drug screen in 47 multiple myeloma cell lines against the NCATS MIPE library collection: Karpas25_ECACC cell viability assay (AID 1918968; also: nearly all actives have a fitted effect of over 35% in size)
# How it was run: as §2
# [16] = Quantitative High-Throughput drug screen in 47 multiple myeloma cell lines against the NCATS MIPE library collection: JIM1_ECACC cell viability assay (AID 1918964)
# How it was run: as §2
# [17] = Quantitative High-Throughput drug screen in 47 multiple myeloma cell lines against the NCATS MIPE library collection: Karpas417_ECACC cell viability assay (AID 1918961); conditions: Karpas417 myeloma viability, CellTiter-Glo ATP luminescence, 48 h; viability (% of DMSO): at 45.8 µM (top of the series)
# How it was run: as §4
# [18] = Quantitative High-Throughput drug screen in 47 multiple myeloma cell lines against the NCATS MIPE library collection: KHM11_PLB cell viability assay (AID 1918962); also: nearly all actives have a fitted effect of over 35% in size
# How it was run: as §1
# Potency is read from the fitted curve at half-maximal effect.
# Chain of Glutathione peroxidase 1 (Homo sapiens) (P07203 whole entry, looked up): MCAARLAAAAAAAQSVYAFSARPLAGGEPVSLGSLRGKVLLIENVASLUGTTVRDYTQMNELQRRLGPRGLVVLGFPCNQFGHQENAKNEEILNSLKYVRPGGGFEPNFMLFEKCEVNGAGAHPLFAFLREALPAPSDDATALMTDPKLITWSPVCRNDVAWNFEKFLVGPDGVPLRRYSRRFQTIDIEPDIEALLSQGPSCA
# Chain of Phospholipid hydroperoxide glutathione peroxidase GPX4 (Homo sapiens) (P36969 whole entry, looked up): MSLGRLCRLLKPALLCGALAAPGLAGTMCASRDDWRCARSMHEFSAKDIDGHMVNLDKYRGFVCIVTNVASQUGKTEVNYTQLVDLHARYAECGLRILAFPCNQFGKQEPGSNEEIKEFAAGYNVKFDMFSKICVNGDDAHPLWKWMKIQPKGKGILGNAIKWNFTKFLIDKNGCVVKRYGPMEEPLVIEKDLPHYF
SMILES,Potency [1],Potency [2],Potency [3],Potency [4],Potency [5],Potency [6],Potency [7],Potency [8],Potency [9],Potency [10],Potency [11],Potency [12],Potency [13],Potency [14],Potency [15],Potency [16],Potency [17],Potency [18],viability (% of DMSO) [17]
CCCCc1ccc2nc(NC(=O)OC)[nH]c2c1,inactive,inactive,0.0021 µM (active),0.0264 µM (active),inactive,0.0066 µM (active),0.0093 µM (active),4.69 µM (active),,,,,,,,,,,
CS(=O)(=O)OCCCCOS(C)(=O)=O,inactive,inactive,4.18 µM (active),,inactive,,inactive,,inactive,inactive,inactive,inactive,inactive,inactive,inactive,,,,
CCCCCCCCCCCCCCCCCCCCCCO,inactive,inactive,inactive,inactive,inactive,inactive,inactive,inactive,,inactive,inactive,inactive,inactive,inactive,,,,,
CC(C)c1ccc2oc3nc(N)c(C(=O)O)cc3c(=O)c2c1,22.7 µM (active) and 16.3 µM (active),12.8 µM (active) and 8.06 µM (active),inactive,inactive,inactive,,inactive,inactive,,inactive,,inactive,,inactive,inactive,inactive,,,
CCCc1cc(=O)[nH]c(=S)[nH]1,inactive,inactive,inactive,inactive,inactive,inactive,inactive,,,,inactive,inactive,,inactive,,inactive,,,
CCN(CC)CCOc1ccc(Nc2ncc3cc(-c4c(Cl)cccc4Cl)c(=O)n(C)c3n2)cc1,inactive,inactive,0.935 µM (active),2.09 µM (active),0.166 µM (active),2.64 µM (active),0.166 µM (active),,,2.09 µM (active),0.0332 µM (active),0.118 µM (active),,5.9 µM (active),,0.0833 µM (active),0.105 µM (active),1.32 µM (active),
O=C(O)CCNC(=O)c1ccc(N=Nc2ccc(O)c(C(=O)O)c2)cc1,inactive,inactive,inactive,inactive,,inactive,inactive,,inactive,inactive,inactive,inactive,inactive,inactive,,,,,
Cc1cccc(-c2[nH]ncc2-c2ccc3ncccc3n2)n1,inactive,inactive,0.118 µM (active),inactive,inactive,inactive,inactive,,,inactive,,inactive,,inactive,,,,,
C[C@H](Cc1ccc(O)c(O)c1)[C@@H](C)Cc1ccc(O)c(O)c1,inactive,inactive,2.09 µM (active),,7.43 µM (active),20.9 µM (active),,14.8 µM (active),16.6 µM (active),5.26 µM (active),,,9.35 µM (active),,14.8 µM (active),inactive,,,
CCCCC(CC)COC(=O)C(C#N)=C(c1ccccc1)c1ccccc1 (stereo unspecified),inactive,inactive,inactive,inactive,inactive,inactive,,inactive,,inactive,inactive,inactive,9.35 µM (active),inactive,inactive,inactive,,inactive,94.7% (active)
O=Nc1c(-c2c(O)[nH]c3cc(Br)ccc23)[nH]c2ccccc12,inactive,inactive,inactive,14.8 µM (active),1.05 µM (active),14.8 µM (active),,18.7 µM (active),5.9 µM (active),8.33 µM (active),5.26 µM (active),5.26 µM (active),,10.5 µM (active),,1.32 µM (active),,4.69 µM (active),
CCOC(=O)C1=C(O)C(=O)N(Cc2ccccc2)C1,inactive,inactive,inactive,inactive,inactive,,inactive,9.35 µM (active),,inactive,inactive,inactive,inactive,inactive,,,,,
CC1(C)C(=O)N(CCN2CCC(C(=O)c3ccc(F)cc3)CC2)c2ccccc21,inactive,inactive,inactive,inactive,6.62 µM (active),20.9 µM (active),9.35 µM (active),,,3.72 µM (active),8.33 µM (active),,1.66 µM (active),,13.2 µM (active),,,2.09 µM (active),
CCC[C@@H]1C[C@@H](C(=O)N[C@@H]([C@H]2O[C@H](SC)[C@H](O)[C@@H](O)[C@H]2O)[C@@H](C)O)N(C)C1,inactive,inactive,inactive,3.32 µM (active),inactive,inactive,inactive,,,,inactive,inactive,,inactive,,,inactive,inactive,
O=C1CCc2ccc(OCCCCN3CCN(c4cccc(Cl)c4Cl)CC3)cc2N1,inactive,inactive,inactive,inactive,inactive,23.5 µM (active),,18.7 µM (active),,,,14.8 µM (active),,,16.6 µM (active),inactive,,,
Cc1cc(C2CCCCC2)n(O)c(=O)c1,inactive,inactive,6.62 µM (active),16.6 µM (active),7.43 µM (active),9.35 µM (active),9.35 µM (active),18.7 µM (active),,8.33 µM (active),9.35 µM (active),8.33 µM (active),6.62 µM (active),13.2 µM (active),3.32 µM (active),3.32 µM (active),2.96 µM (active),4.69 µM (active),
